# Experimental data from PubChem BioAssay (EPA / NIEHS).
# “And” between values parts separate entries of the source, which are not always exact repeats. Identical values can stand only once. Records with an inconclusive call do not appear. The source holds several records for some structures; these can differ, active in one and inactive in another. The source made the active and inactive calls. The calls were made as follows, unless noted: active = hit-call score of the fitted dose curve at least 0.9, where 1 is the maximum; inconclusive = response in the unintended direction; inactive = score below 0.9.
# Tests used:
# [1] = read-out: alkyl and aryl transferase (GSTA2), GSTA2 (gene 2939); assay: CLD_GSTA2_48hr: CellzDirect (CLD) Gene Expression Assay for alkyl and aryl transferase (GSTA2) at 48 hours (AID 2283708);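 also: active means mRNA induction above DMSO vehicle baseline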
# How it was run: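 Primary human hepatocytes dosed daily for two days (0.2% DMSO vehicle), harvested at 48 h. GSTA2 mRNA induction measured by quantitative nuclease protection assay with chemiluminescent imaging, fitted for gain of signal relative to DMSO.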
# [2] = STM_H9_CystineISnorm_perc: Stemina devTOX quickPredict H9 human embryonic stem cell (hESC)-based Assay for Cystine (CYSS) Metabolite Biomarker, Normalized (AID 2283713; active = hit-call score of the fitted dose curve at least 0.9, where 1 is the maximum; inactive = score below 0.9)
# How it was run: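 Secreted cystine was measured by UPLC-HRMS in H9 hESC medium after 72h compound exposure with 24-hourly replenishment. Values are standard-normalized areas relative to 0.1% DMSO.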
# [3] = STM_H9_OrnCyssISnorm_ratio: Stemina devTOX quickPredict H9 human embryonic stem cell (hESC)-based Assay for Ornithine (ORN):Cystine (CYSS) Ratio (AID 2283714)
# How it was run: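 Steps: H9 hESCs in pluripotent state dosed 72h, medium plus compound renewed every 24h; conditioned medium from the final 24h deproteinized in 40% acetonitrile; ORN and CYSS quantified by UPLC-HRMS with C13 spike-ins; ratio relative to vehicle.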
# [4] = CEETOX_H295R_MTT_cell_viability: Viability Assessment in the CeeTox HT-H295R MTT Assay (AID 2283718; active = hit-call score of the fitted dose curve at least 0.9, where 1 is the maximum; inactive = score below 0.9;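 as to AC50: curve fitted both ways so AC50 may mark viability loss or gain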)
# How it was run: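 MTT reduction (0.5 mg/ml, 4 h at 37 C; absorbance at 570 and 650 nm) gave viability as background-corrected percent change versus controls. H295R cells had 48 h forskolin (10 uM) prestimulation, then 48 h chemical exposure at 0.1% DMSO.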
# [5] = Tanguay_ZF_120hpf_ActivityScore_legacy: (Legacy) Oregon State University Tanguay Lab 120 Hour Post-fertilization zebrafish Assay Score for Activity (AID 2283742);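 as to AC50: dechorionated Tropical 5D wild-type zebrafish embryos held singly per well; static exposure from 6 hpf until 120 hpf at 28 °C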
# How it was run: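 Embryos are staged, enzymatically dechorionated at 4 hpf, placed individually at 6 hpf, then held in test chemical (0.64% DMSO) at 28C until 120 hpf. Mortality and malformations are scored by brightfield, with non-mortality endpoints skipped for dead embryos.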
# [6] = ArunA_CellTiter_hNC: Viability Assessment in the ArunA Biomedical's Oris Neural Crest (hNC) Cell Migration Assay (AID 2283752)
# How it was run: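 Viability of embryonic neural crest stem cells from the H9 line is scored 72 h after dosing, with DMSO as negative control and baseline. A drop in CellTiter Aqueous One signal indicates cytotoxicity.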
# [7] = ArunA_CellTiter_hNP: Viability Assessment in the ArunA Biomedical's Oris Neural Crest (hNC) Cell Migration Assay (AID 2283753)
# How it was run: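 H9-derived hNP1 neuroprogenitors, 60,000/well on Matrigel, cultured 16 h, then 72 h chemical exposure in test medium. Cell titer via CellTiter Aqueous One; positive-direction fit vs DMSO.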
# [8] = ArunA_Migration_hNP: ArunA Biomedical's Oris Neuroprogenitor (hNP) Cell Migration Assay (AID 2283754)
# How it was run: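 Human H9-derived hNP1 neuroprogenitors on Matrigel with LIF/bFGF, plated around seeding stoppers for 16 h at 37C; stoppers removed at start of 72 h chemical exposure. Calcein-AM staining, fluorescence 494/517 nm in detection zone; loss-of-signal vs DMSO; cytochalasin D control.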
# [9] = read-out: glucuronosyltransferase (UGT1A1), UGT1A1 (gene 54658); assay: CLD_UGT1A1_48hr: CellzDirect (CLD) Gene Expression Assay for glucuronosyltransferase (UGT1A1) at 48 hours (AID 2283709);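 also: actives increase expression relative to DMSO so potency refers to induction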
# How it was run: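 Human primary hepatocytes dosed daily for two days (0.2% DMSO vehicle), harvested at 48 h. UGT1A1 mRNA induction measured by quantitative nuclease protection assay with chemiluminescence; gain of signal versus DMSO; cytotoxicity flagged from morphology.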
# [10] = read-out: sulfotransferase (SULT2A), SULT2A1 (gene 6822); assay: CLD_SULT2A_48hr: CellzDirect (CLD) Gene Expression Assay for sulfotransferase (SULT2A) at 48 hours (AID 2283710);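 also: hits raise SULT2A1 transcript above the 0.2% DMSO vehicle baseline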
# How it was run: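 Primary human hepatocytes (two donor preparations) dosed daily for two days with chemicals at multiple concentrations, vehicle 0.2% DMSO; SULT2A1 mRNA induction at 48 h by quantitative nuclease protection assay, chemiluminescent read-out, fitted for gain of signal versus DMSO.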
smiles,measurement,setting,value
CCCC1COC(Cn2cncn2)(c2ccc(Cl)cc2Cl)O1 (configuration not stated),outcome,[1],inactive
same,AC50,[2],33.6 µM (active)
same,AC50,[3],57.5 µM (active)
same,outcome,[4],inactive
same,AC50,[5],42.8 µM (active)
CCCCNC(=O)n1c(NC(=O)OC)nc2ccccc21,outcome,[1],inactive
same,AC50,[2],8.39 µM (active)
same,AC50,[3],6.59 µM (active)
same,AC50,[4],15 nM (active)
same,outcome,[5],inactive
C#CCOS(=O)OC1CCCCC1Oc1ccc(C(C)(C)C)cc1 (configuration not stated),outcome,[1],inactive
same,AC50,[2],2.42 µM (active)
same,AC50,[3],2.89 µM (active)
same,outcome,[5],inactive
CCCCOC(=O)c1ccccc1C(=O)OCCCC,outcome,[1],inactive
same,AC50,[2],50 µM (active)
same,AC50,[3],56 µM (active)
same,outcome,[4],inactive
same,outcome,[5],inactive
CC(C)(C)c1ccc(CSc2cnn(C(C)(C)C)c(=O)c2Cl)cc1,outcome,[1],inactive
same,AC50,[2],0.171 µM (active)
same,AC50,[3],0.091 µM (active)
same,AC50,[5],40.3 µM (active)
same,outcome,[6],inactive
same,outcome,[7],inactive
same,AC50,[8],0.0196 µM (active)
COP(=S)(OC)Oc1nc(Cl)c(Cl)cc1Cl,outcome,[1],inactive
same,outcome,[4],inactive
same,outcome,[5],inactive
N#Cc1nn(-c2c(Cl)cc(C(F)(F)F)cc2Cl)c(N)c1S(=O)C(F)(F)F (configuration not stated),AC50,[1],4.25 µM (active)
same,AC50,[2],88.7 µM (active)
same,AC50,[3],81.7 µM (active)
same,outcome,[5],inactive
same,AC50,[6],43.8 µM (active)
same,AC50,[7],36.8 µM (active)
same,AC50,[8],50 µM (active)
CCOc1cc(Oc2ccc(C(F)(F)F)cc2Cl)ccc1[N+](=O)[O-],outcome,[1],inactive
same,AC50,[9],5.41 µM (active)
same,outcome,[4],inactive
same,outcome,[5],inactive
OC(c1ccc(Cl)cc1)(c1cncnc1)c1ccccc1Cl (configuration not stated),AC50,[1],15.8 µM (active)
same,outcome,[10],inactive
same,AC50,[3],77.7 µM (active)
same,AC50,[4],77200 nM (active)
same,outcome,[5],inactive
C=CCC1=C(C)C(OC(=O)C2C(C=C(C)C)C2(C)C)CC1=O (configuration not stated),outcome,[1],inactive
same,AC50,[9],11.1 µM (active)
same,AC50,[4],9990 nM (active)
same,outcome,[5],inactive
CCc1nn(C)c(C(=O)NCc2ccc(C(C)(C)C)cc2)c1Cl,outcome,[1],inactive
same,AC50,[2],1.82 µM (active)
same,AC50,[3],1.55 µM (active)
same,AC50,[5],2.81 µM (active)
C=CCC1=C(C)[C@@H](OC(=O)[C@@H]2[C@@H](C=C(C)C)C2(C)C)CC1=O,outcome,[1],inactive
same,outcome,[2],inactive
same,outcome,[5],inactive
same,AC50,[6],0.992 µM (active)
same,outcome,[7],inactive
same,outcome,[8],inactive
CN(C)C(=S)SSC(=S)N(C)C,outcome,[1],inactive
same,AC50,[2],14.5 µM (active)
same,AC50,[3],16.2 µM (active)
same,AC50,[5],9.8 µM (active)
CCNc1nc(Cl)nc(NC(C)C)n1,outcome,[1],inactive
same,AC50,[2],42.3 µM (active)
same,AC50,[3],50 µM (active)
same,outcome,[4],inactive
same,outcome,[5],inactive
COC(=O)N(OC)c1ccccc1COc1ccn(-c2ccc(Cl)cc2)n1,AC50,[1],33.8 µM (active)
same,AC50,[2],0.743 µM (active)
same,AC50,[3],0.806 µM (active)
same,AC50,[5],0.409 µM (active)
CO/C=C(/C(=O)OC)c1ccccc1Oc1cc(Oc2ccccc2C#N)ncn1,AC50,[1],20 µM (active)
same,outcome,[2],inactive
same,outcome,[3],inactive
same,AC50,[5],9.41 µM (active) and 2.03 µM (active)
same,outcome,[5],inactive
COc1nc(C)nc(NC(=O)NS(=O)(=O)c2ccccc2CCC(F)(F)F)n1,outcome,[1],inactive
Oc1ccccc1-c1ccccc1,outcome,[1],inactive
same,outcome,[4],inactive
same,AC50,[5],45.8 µM (active)
COc1nc(C)nc(NC(=O)NS(=O)(=O)c2ccccc2Cl)n1,outcome,[1],inactive
CCOC(=O)CC(SP(=S)(OC)OC)C(=O)OCC (configuration not stated),outcome,[1],inactive
same,AC50,[2],86.9 µM (active)
same,AC50,[3],80.9 µM (active)
same,outcome,[4],inactive
same,AC50,[5],29.2 µM (active)
CC(C)Oc1cc(-n2nc(C(C)(C)C)oc2=O)c(Cl)cc1Cl,outcome,[1],inactive
same,outcome,[4],inactive
same,outcome,[5],inactive
C=CC1(C)OC(=O)N(c2cc(Cl)cc(Cl)c2)C1=O (configuration not stated),outcome,[1],inactive
same,outcome,[9],inactive
same,outcome,[2],inactive
same,outcome,[3],inactive
same,outcome,[4],inactive
same,outcome,[5],inactive
CCON=C(CC)C1=C(O)CC(c2c(C)cc(C)cc2C)CC1=O (configuration not stated),outcome,[1],inactive
same,outcome,[2],inactive
same,outcome,[3],inactive
same,outcome,[4],inactive
same,outcome,[5],inactive
Cc1c(F)c(F)c(COC(=O)C2C(/C=C(\Cl)C(F)(F)F)C2(C)C)c(F)c1F (configuration not stated),outcome,[1],inactive
same,outcome,[9],inactive
same,outcome,[4],inactive
same,AC50,[5],20.9 µM (active)
CC1COC(Cn2cncn2)(c2ccc(Oc3ccc(Cl)cc3)cc2Cl)O1 (configuration not stated),outcome,[1],inactive
same,AC50,[2],2.87 µM (active)
same,AC50,[3],3.88 µM (active)
same,AC50,[4],74.9 nM (active)
same,outcome,[5],inactive
COC(=O)c1ccccc1C(=O)OC,outcome,[1],inactive
same,outcome,[2],inactive
same,outcome,[3],inactive
same,outcome,[4],inactive
same,outcome,[5],inactive
COC(=O)C(C)Oc1ccc(Oc2ccc(Cl)cc2Cl)cc1 (configuration not stated),outcome,[1],inactive
same,outcome,[5],inactive
O=C(Nc1ccccc1)Nc1ccnc(Cl)c1,AC50,[5],38.6 µM (active)
CS/C(C)=N/OC(=O)N(C)SN(C)C(=O)O/N=C(\C)SC,outcome,[9],inactive
same,outcome,[5],inactive
Fc1ccc(Oc2ccnc3cc(Cl)cc(Cl)c23)cc1,outcome,[1],inactive
same,outcome,[5],inactive
CC1=C(C(=O)Nc2ccccc2)SCCO1,outcome,[4],inactive
same,AC50,[5],47.7 µM (active)
Cc1cc(Cl)ccc1OCC(=O)O,outcome,[4],inactive
same,outcome,[5],inactive
CNC(=S)S,outcome,[1],inactive
same,outcome,[4],inactive
same,outcome,[5],inactive
CCNc1nc(Cl)nc(NCC)n1,outcome,[2],inactive
same,outcome,[3],inactive
same,outcome,[4],inactive
same,outcome,[5],inactive
CC(C)C1(C)N=C(c2nc3ccccc3cc2C(=O)O)NC1=O (configuration not stated),outcome,[1],inactive
same,outcome,[5],inactive
Cc1ccc(-c2c(Cl)nc(C#N)n2S(=O)(=O)N(C)C)cc1,outcome,[1],inactive
same,AC50,[5],2.27 µM (active)
CCCCNC(=O)OCC#CI,outcome,[1],inactive
same,AC50,[5],15.8 µM (active)
CCOC(=O)C(Cl)Cc1cc(-n2nc(C)n(C(F)F)c2=O)c(F)cc1Cl (configuration not stated),outcome,[1],inactive
same,AC50,[4],41.2 nM (active)
same,AC50,[5],2.02 µM (active)
CCCN(CCC)c1c([N+](=O)[O-])cc(S(N)(=O)=O)cc1[N+](=O)[O-],outcome,[1],inactive
same,outcome,[5],inactive
COP(N)(=O)SC (configuration not stated),outcome,[1],inactive
same,outcome,[5],inactive
N#Cc1cc(Br)c(O)c(Br)c1,outcome,[1],inactive
same,AC50,[5],23.8 µM (active)
CON(C)C(=O)Nc1ccc(Cl)c(Cl)c1,outcome,[9],inactive
same,AC50,[2],73.3 µM (active)
same,AC50,[3],71.7 µM (active)
same,outcome,[4],inactive
same,outcome,[5],inactive
COc1ccc(C(c2ccc(OC)cc2)C(Cl)(Cl)Cl)cc1,AC50,[9],8.36 µM (active)
same,outcome,[2],inactive
same,outcome,[3],inactive
same,outcome,[5],inactive
COc1nc(NC(C)C)nc(NC(C)C)n1,AC50,[2],13.5 µM (active)
same,AC50,[3],14.6 µM (active)
same,outcome,[4],inactive
same,outcome,[5],inactive
CC(Oc1ccc(Cl)cc1Cl)C(=O)O (configuration not stated),outcome,[1],inactive
same,outcome,[5],inactive
N#CC(CCc1ccc(Cl)cc1)(Cn1cncn1)c1ccccc1 (configuration not stated),outcome,[1],inactive
same,outcome,[4],inactive
same,outcome,[5],inactive
CCOP(=S)(OCC)SCn1c(=O)oc2cc(Cl)ccc21,outcome,[9],inactive
same,outcome,[4],inactive
same,outcome,[5],inactive
O=C(O)c1nc(Cl)ccc1Cl,outcome,[1],inactive
same,outcome,[5],inactive
COc1cnc(OC)n2nc(NS(=O)(=O)c3c(OCC(F)F)cccc3C(F)(F)F)nc12,outcome,[1],inactive
same,outcome,[5],inactive
CNC(=O)ON=CC(C)(C)SC,outcome,[1],inactive
same,AC50,[5],0.00317 µM (active)
O=C(O)COc1nc(Cl)c(Cl)cc1Cl,outcome,[5],inactive
CCCCC(CC)COC(=O)c1ccccc1C(=O)OCC(CC)CCCC (configuration not stated),AC50,[2],30 µM (active)
same,AC50,[3],30.9 µM (active)
same,outcome,[4],inactive
same,outcome,[5],inactive
COC(=O)C=C(C)OP(=O)(OC)OC,outcome,[1],inactive
same,outcome,[5],inactive
